# JMJD2A Tudor inh: JMJD2A Tudor domain (human) inhibition | O75164 | AlphaScreen JMJD2A-Tudor / H3K4me3 peptide binding | Potency, µM (titrated, usually from 114 µM), hits mostly inhibitors | 390,000 tested, 4.4% active | AID 504339; note: nearly all actives have a fitted effect of over 50% in size
# G9a inh-1: blocks human histone lysine methyltransferase G9a; Q96KQ7; G9a H3K9 monomethylation, AlphaScreen, 2 h; Potency, µM (series often up to 102 µM), hits mostly inhibitors; 350,000 tested, 8.8% active; AID 504332; note: nearly all actives have a fitted effect of over 75% in size
# Target sequence (Q96KQ7 913-1193 limits assumed): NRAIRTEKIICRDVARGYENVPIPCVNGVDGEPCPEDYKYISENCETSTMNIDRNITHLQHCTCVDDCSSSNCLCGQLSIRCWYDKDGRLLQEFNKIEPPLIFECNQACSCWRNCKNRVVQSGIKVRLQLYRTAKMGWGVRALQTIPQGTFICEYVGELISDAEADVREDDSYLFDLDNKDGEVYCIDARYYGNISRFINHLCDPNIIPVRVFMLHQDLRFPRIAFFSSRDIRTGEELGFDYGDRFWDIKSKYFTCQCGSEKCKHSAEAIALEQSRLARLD
#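 Signal arises when biotinylated H3K9 peptide, once monomethylated, bridges streptavidin donor and antibody-captured acceptor beads. Enzyme at 20 nM was preincubated 15 min with test compounds; peptide 500 nM and SAM 20 uM then reacted for 2 h.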
# BAZ2B inh: inhibitors of human BAZ2B bromodomain; 360,000 tested, 4.4% active; Q9UIF8; Potency, µM (highest dose often 114 µM), actives largely listed as inhibitors; AID 504333; AlphaScreen BAZ2B-H3K14Ac peptide displacement; note: nearly all actives have a fitted effect of over 60% in size
#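 AlphaScreen displacement: compounds (up to 110uM) incubated 30 min at room temperature with a preformed 50 nM BAZ2B/50 nM biotinylated H3K14Ac peptide complex in PBS pH 7.4 with Tween-20. Donor and acceptor beads at 10 ug/mL final added, 20 min light-protected before reading.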
# L3MBTL1 inh: inhibitors of human L3MBTL1; AID 485360; 230,000 tested, 0.66% active; Potency, µM (top dose mostly 57.1 µM), hits mostly inhibitors; AlphaScreen L3MBTL1–H3K9me1 peptide binding; Q9Y468; note: nearly all actives have a fitted effect of over 60% in size
#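 AlphaScreen assay: L3MBTL1 (50 nM final) was preincubated 30 min at room temperature with biotinylated H3(1-15)K9me1 peptide (75 nM final), then 30 min with library compounds; streptavidin donor and nickel chelate acceptor beads (10 ug/mL final) added, 30 min dark.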
# HP1b binding inh: HP1-beta chromodomain-methylated histone interaction inhibition | P83916 | AlphaScreen HP1-beta / biotin-H3K9me3 peptide binding | Potency, µM (top dose mostly 114 µM), most hits filed as inhibitors | 390,000 tested, 0.56% active | AID 540317; note: nearly all actives have a fitted effect of over 70% in size
# Target sequence (P83916 whole entry, looked up): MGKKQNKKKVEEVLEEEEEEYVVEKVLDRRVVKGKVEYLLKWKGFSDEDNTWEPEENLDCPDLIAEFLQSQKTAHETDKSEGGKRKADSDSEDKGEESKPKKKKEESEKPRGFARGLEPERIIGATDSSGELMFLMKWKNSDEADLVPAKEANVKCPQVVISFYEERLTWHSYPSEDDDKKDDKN
#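 HP1-beta protein (50 nM final) preincubated 30 min at room temperature with biotinylated H3(1-18)K9me3 peptide (50 nM) in PBS pH 7.4, 0.01% Tween-20, then compound added for 30 min. AlphaScreen streptavidin donor/nickel chelate acceptor beads (10 ug/mL final), 30 min dark, luminescence read.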
# PI5P4K alpha inh: PI5P4K alpha (human) kinase inhibition. P48426. PI5P4Kalpha enzyme, ADP-Glo luminescence, 60 min; hits give low values. max response, %. 330,000 tested, 1.2% active. AID 652105; active = max response of -50% or lower; inconclusive = between -30% and -50%; inactive = -30% or higher; note: value at the top dose of about 77 µM
#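 Human PI5P4Kalpha with substrate in 0.038 M HEPES pH 7.4, 0.28 mM EGTA, 0.1% CHAPS, 5% DMSO; reaction started with 5 microM ATP (final), 60 min at room temperature. ADP formed read by ADP-Glo luminescence.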
# G9a inh-2: confirmation of human histone methyltransferase G9a inhibitors. 370 tested, 89% active. Potency, µM, most hits filed as inhibitors. G9a H3K9 monomethylation, AlphaScreen, 2 h. shares compounds with JMJD2A Tudor inh; note: nearly all actives have a fitted effect of over 65% in size
# RGS4 inh: confirmation of human RGS4 inhibitors | shares compounds with JMJD2A Tudor inh | Potency, µM, actives largely listed as inhibitors | RGS4 GAP activity, Transcreener GDP fluorescence polarization | 25 tested, 80% active | AID 602388
# Target sequence (P49798 whole entry, looked up): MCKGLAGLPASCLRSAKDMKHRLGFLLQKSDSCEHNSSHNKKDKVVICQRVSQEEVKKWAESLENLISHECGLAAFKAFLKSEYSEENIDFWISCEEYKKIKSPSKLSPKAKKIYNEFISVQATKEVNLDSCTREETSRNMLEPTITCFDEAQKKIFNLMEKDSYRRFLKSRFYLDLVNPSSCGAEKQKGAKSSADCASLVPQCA
# Numbers stand for hits; - = inactive; ? = inconclusive; . = not tested or not shown; [ ] = another dose, or the depositor's remark. Only some compounds are listed: those with a hit (about 11% of all), similar ones and a draw of the others. Unless noted, calls come from the whole dose curve; as a rule, active = well fitted curve in the direction sought with a large enough effect; inconclusive = small, poorly fitted or top-dose-only effect, or another doubt; inactive = no such curve, though single readings can be large; an effect the other way counts as inactive or inconclusive.
SMILES,JMJD2A Tudor inh,G9a inh-1,BAZ2B inh,L3MBTL1 inh,HP1b binding inh,PI5P4K alpha inh,G9a inh-2,others
Cc1cccc(C(=O)N2CCc3cc(CNC(=O)CCc4ccccc4)ccc32)c1,-,-,-,.,-,.,.,
CCOC(=O)C1CCN(C(=O)c2[nH]c3ccc(OC)cc3c2C)CC1,-,-,-,.,-,-,.,
Cc1oc(-c2ccccc2)cc1C(=O)Nc1ccc(N(C)C)cc1,50.1µM,2.24µM,20µM,?,?,-,1.78,
Cc1ccc(NC(=O)Cn2c(=O)n(CCCCCC(=O)NCc3ccc(F)cc3)c(=O)c3sccc32)cc1C,-,-,-,.,-,.,.,
COc1ccc(C)cc1NC(=O)CSc1nc(=O)n(Cc2ccccn2)c2c1CCC2,-,?,-,.,-,.,.,
CC(NS(=O)(=O)c1ccc(Cl)cc1)C(=O)OCC(=O)Nc1ccc(N(C)C)cc1 (centres undefined),?,2.5µM,?,-,-,-,4,
Oc1ccc2ccccc2c1CN1CCOCC1,?,0.355µM,-,-,?,-,0.796,
Cc1ccc(-n2nc3ccc(N)cc3n2)cc1,-,?,-,.,-,-,0.252,
CCOC(=O)N1CCC(NC(=O)C2CCN(C(=O)N3CC(C)Oc4ccc(C)cc43)CC2)CC1 (centres undefined),-,-,-,.,-,-,.,
COc1cccc(CNc2ccc(N3CCC(C)CC3)cc2)c1OC,20µM,?,39.8µM,?,-,.,2,
O=C(Nc1sc2c(c1C(=O)Nc1cccc(Cl)c1)CCCC2)c1cccs1,71µM,1.6µM,-,.,-,.,4.1,
O=C(CN1CCN(c2ccc(Cl)cc2)CC1)NCc1ccccc1,-,-,-,-,-,-,.,
COC(=O)c1ccccc1NC(=O)CSc1nc2sc3c(c2c(=O)[nH]1)CCCC3,56.2µM,?,?,.,?,.,4.08,
CCC(Sc1nnnn1C)C(=O)Nc1ccc(C(C)=O)cc1 (centres undefined),-,?,?,.,-,-,11.2,
Cc1cccc(C)c1NC(=O)C1c2ccccc2OCC(=O)N1Cc1ccc2c(c1)OCO2 (centres undefined),.,.,.,.,.,-,.,
CCc1nnc2n1N(C(C)=O)C(c1ccc(C(C)(C)C)cc1)=C(C(C)=O)S2,-,-,-,.,-,.,.,
O=C(CSc1cccc[n+]1[O-])Nc1ccccc1Oc1ccccc1,50.1µM,2µM,-,-,?,-,2,
CCn1c(C(=O)NCc2ccccc2Br)cc2oc3ccccc3c21,-,-,-,.,-,.,.,
CCNCCC(CCC(C)C)c1ccc2c(c1)OCO2 (centres undefined),?,1.58µM,79.4µM,.,-,-,11.2,
CCC(C)NC(=O)c1nn(-c2ccc(C)cc2)c(=O)n(C)c1=O (centres undefined),-,-,-,.,-,.,.,
CCn1c2ccccc2c2cc(CN3CCN(Cc4ccc(Br)cc4)CC3)ccc21,4.47µM,0.891µM,25.1µM,.,?,.,25.1,
CC1CN(Cc2c(O)ccc3c2oc(=O)c2ccccc23)CC(C)O1 (centres undefined),10µM,0.447µM,3.98µM,.,?,-,0.282,
COc1ccccc1C(=O)Nc1ccc(-c2nnc(SCC(=O)O)n2C)cc1,100µM,?,?,.,-,-,7.96,
COc1cccc(-c2cncnc2NCc2cccnc2)c1,.,-[0.501 µM],.,.,.,.,.,RGS4 inh=29.9
CC(C)c1ccc(NC(=O)C2CCCN(S(=O)(=O)c3cccc4cccnc34)C2)cc1 (centres undefined),-,-,-,.,-,.,.,
SMILES,JMJD2A Tudor inh,G9a inh-1,BAZ2B inh,L3MBTL1 inh,HP1b binding inh,PI5P4K alpha inh,G9a inh-2,others
CCc1ccc(NC(=O)Cn2cnc3sc(C)c(S(=O)(=O)N4CCC(C)CC4)c3c2=O)cc1,-,-,-,.,-,.,.,
CC1=C(C(=O)Nc2ccc(Cl)cc2)C(c2ccccc2)n2ncc(C(=O)Nc3ccccc3)c2N1 (centres undefined),-,-,-,.,-,.,.,
CCC[C@H](CN[C@@H](CNC)[C@H](C)CC)NCCc1cc(C(F)(F)F)cc(C(F)(F)F)c1,-,-,-,-,-,-,.,
Cc1onc(-c2ccccc2)c1C(=O)Nc1nnc(COc2ccc(Cl)cc2)s1,?,?,-,-,?,?,0.796,
COCCn1nnnc1C(c1ccc(O)c(OC)c1)N1CCc2ccccc2C1 (centres undefined),?,?,?,.,?,-,0.71,
O=S(=O)(NN1CCOCC1)c1ccc(Br)cc1,-,0.4µM,-,.,-,-,1.6,
CN(C)c1cccc(C(=O)Nc2cccc(F)c2)c1,-,?,?,-,-,-,7.08,
O=C(CSc1ncn(-c2ccccc2)n1)Nc1nc2ccccc2s1,44.7µM,?,-,.,-,.,3.56,
CCN(CC(=O)Nc1ccc(NC(C)=O)cc1)CC(=O)Nc1cccc2ccccc12,.,.,.,.,.,-,.,
CN(C)c1ccc(C(c2nnnn2CCOC(=O)Nc2ccc(Cl)cc2)N2CCOCC2)cc1 (centres undefined),?,?,44.7µM,.,?,-,17.8,
O=C(CN1C(=O)CSc2ccc(S(=O)(=O)N3CCCC3)cc21)Nc1cccc(Cl)c1,-,-,-,.,-,.,.,
CCc1ccc(NC(=O)C2CCN(c3nn4c(=O)cc(C)nc4s3)CC2)cc1,-,-,-,.,-,.,.,
CC(C)(C)C1CCc2c(sc(NC(=O)c3ccncc3)c2C(=O)Nc2ccccc2Cl)C1 (centres undefined),?,2.24µM,-,.,-,.,?,
COc1ccc(CCNc2nc(SCc3cccc(Cl)c3)nc3ccccc23)cc1OC,-,-,-,.,-,.,.,
CCOC(=O)C1CCN(C(=O)Nc2ccc3c(c2)nc(C)n3C)CC1,-,?,-,.,-,.,.,
COc1ccc(Br)cc1CNc1ccc(N2CCOCC2)cc1,39.8µM,?,28.2µM,.,?,-,3.17,
COc1cc(OC)c(C(=O)CCCN2CCCC2)c(OC)c1,-,?,-,?,-,-,9.6,
c1ccc(Oc2cccc(OCCn3cncn3)c2)cc1,25.1µM,1.78µM,39.8µM,.,-,-,28.3,
O=C(Nc1nc(-c2ccccn2)cs1)c1cccc(-n2cnnn2)c1,79µM,-,50µM,?,-,-,.,RGS4 inh=?
CCCCn1c(=O)c2oc3ccccc3c2n(Cc2cccc(F)c2)c1=O,-,-,-,.,-,.,.,
CC(=O)c1sc2nsc(SCCN3CCOCC3)c2c1N,6.3µM,0.79µM,-,-,79µM,-,2.5,
CCOC(=O)C1(C)C(C(=O)OC)=C(c2ccc(OC)cc2)c2ccccc2N1C(=O)OC (centres undefined),-,?,.,-,-,-,.,
CCOc1ccccc1NC(=O)c1c(NC(=O)COc2ccccc2)sc2c1CCCCC2,-,-,-,.,-,.,.,
CCS(=O)(=O)N1CCN(Cc2ccccc2OC)CC1,3.16µM,2.51µM,22.4µM,-,?,.,?,
CC1=C(C(=O)N2CCOCC2)C(c2c(C)cc(C)cc2C)NC(=S)N1 (centres undefined),-,-,-,-,-,-,.,
CCN(CC)CCCNC(=O)c1ccc2c(c1)NC(=O)C(CS(=O)(=O)Cc1cccc(Br)c1)N2 (centres undefined),-,?,-,.,?,.,.,
